Sampled rows, rich in hits. Any-hit rate of the full collection: about 3.8%.
rTrxR1 inhibitor = rat TrxR1 inhibition; recombinant rTrxR1, NADPH fluorescence consumption, selenite substrate; Potency, µM (highest dose often 114 µM), without a hit: at the top dose activity change, negative = inhibition, most hits filed as inhibitors; actives 1% (n = 390,000); AID 588453; further: nearly all actives have a fitted effect of over 65% in size
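Rat TrxR1 (90 nM in the dispensed reagent) was pre-reduced with 400 uM NADPH for 5 min at room temperature, then incubated with compound for 15 min. After 400 uM selenite was added, NADPH fluorescence (Ex 340/Em 450 nm) was followed for 8 min.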
VDR inhibitor = inhibitors of human vitamin D receptor; P11473; Potency, µM, for inactives: max response, negative = inhibition, usual class: inhibitors; VDR-SRC2-3 peptide fluorescence polarization, 2 h; actives 0.93% (n = 400,000)
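After 23 nl compound addition and a short centrifugation, plates sat for 2 hours at ambient temperature; polarization of fluorescence then indicated loss of VDR binding to peptide SRC2-3.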
GCN5L2 inh = inhibitors of human GCN5L2 histone acetyltransferase. Q92830. GCN5L2 HAT assay, ThioGlo1 CoA-SH fluorescence. Potency, µM (doses to about 58.9 µM), for the others: at the top dose activity change, negative = inhibition, hits mostly inhibitors. actives 0.21% (n = 390,000). AID 504327
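Enzyme at 20nM final was mixed with library compounds for 15 min at room temperature. Peptide H3(1-25) at 75uM, acetyl-CoA at 70uM and ThioGlo1 at 50uM were then added. Plates were read immediately and after 20 min (Ex340nm/Em540nm).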
TrxR1 substrate = is turned over as a substrate by rat TrxR1 | purified TrxR1 substrate turnover, NADPH consumption readout | Potency, µM (series often up to 114 µM), for inactives: at the highest dose activity change, negative = substrate turnover | O89049 | actives 0.01% (n = 390,000); further: nearly all actives have a fitted effect of over 50% in size
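Rat TrxR1, dispensed at 90 nM, was prereduced with 400 uM NADPH (final) for 5 min at ~22 deg C, then incubated with compound 15 min before 400 uM selenite. A first-read NADPH fluorescence drop versus no-compound background flagged substrates.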
GLS inhibitor = inhibitors of human glutaminase (GLS). AID 624170. Potency, µM (titrated, usually from 45.5 µM), for the others: at the top dose activity change, negative = inhibition, hits mostly inhibitors. actives 0.21% (n = 410,000). GLS enzymatic activity, qHTS titration
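Read-out is an Amplex red fluorescence increase coupled through glutamate oxidase and HRP, measured before and after 30 min room-temperature incubation. hKGA is in 45 mM KH2PO4 (pH 8.2) with 0.02% Tween-20; glutamine added as 1mM solution.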
Sfp inh = Sfp phosphopantetheinyl transferase inhibition; Potency, µM, for inactives: largest response in the series, negative = inhibition, usual class: inhibitors; Biochemical Sfp PPTase activity, qHTS; actives 3.5% (n = 310,000); Q9F4F7; AID 1490;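 further: the enzyme is Sfp with the accession as filed and its product quenches rhodamine fluorescence; 0% = enzyme reaction without inhibitor and -100% = no enzyme wells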
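Fluorescence-quenching assay with 15 nM Sfp, 5 uM rhodamine-CoA and 12.5 uM BHQ-2-labelled ybbR peptide in pH 7.6 Hepes/MgCl2 buffer. Enzyme was pre-incubated with compound for 15 min at room temperature. Rate was taken from the 30-min fluorescence change (525/598 nm).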
* marks the source's active call; other numbers are inactive results; ! = not confirmed by another sample; [ ] = dose if it differs, or a comment. The call rests on the fitted dose curve; in most records, active means well fitted curve in the direction sought with a large enough effect; inconclusive means small, poorly fitted or top-dose-only effect, or another doubt; inactive means no such curve, though single readings can be large; an effect the other way counts as inactive or inconclusive. Unless noted, on the % scale 0 is the no-effect control and ±100 the full control effect; potency means the concentration at half of the fitted maximal effect.

Screening Nc1c(Br)cc2c3c(cccc13)-c1ccccc1-2 returned rTrxR1 inhibitor 11%[57.1 µM], VDR inhibitor 28µM*, TrxR1 substrate -16% and GLS inhibitor 1%.
For CN1[C@@H](CC(=O)c2ccccc2)CCC[C@H]1C[C@H](O)c1ccccc1 the results were rTrxR1 inhibitor 15%[57.1 µM], VDR inhibitor 2%, GCN5L2 inh -4%, TrxR1 substrate 8%[57.1 µM], GLS inhibitor 20% and Sfp inh -8%.
Screening Cc1cc(C=C2C(=O)N(C)C(=S)N(C)C2=O)c(C)n1-c1ccncc1 returned rTrxR1 inhibitor inconclusive, VDR inhibitor inconclusive, GCN5L2 inh -7%, TrxR1 substrate 3%, GLS inhibitor inconclusive and Sfp inh 40µM*.
CCOC(=O)c1cc(CC)sc1/N=C/C1C(=O)NC(=S)NC1=O was read as rTrxR1 inhibitor 8.9µM*, VDR inhibitor -20%, GCN5L2 inh -6%, TrxR1 substrate -1%, GLS inhibitor -1% and Sfp inh 18µM*.
For CCCCn1c(O)c(C(C)=NCc2ccc3c(c2)OCO3)c(=O)[nH]c1=O the results were rTrxR1 inhibitor 14%[57.1 µM], VDR inhibitor -11%, GCN5L2 inh -8%, TrxR1 substrate 9%[57.1 µM], GLS inhibitor -2% and Sfp inh 4%.
For Cc1ccc(CNC2=NCCS2)cc1 the results were rTrxR1 inhibitor 17%, VDR inhibitor 5%, GCN5L2 inh 1%, TrxR1 substrate 0%, GLS inhibitor -1% and Sfp inh 9%.
Screening COc1cc(/C=C2/C(=O)NC(=O)N(c3ccccc3)C2=O)ccc1O returned rTrxR1 inhibitor 45µM*, VDR inhibitor -13%, GCN5L2 inh 0%, TrxR1 substrate -20%, GLS inhibitor 20% and Sfp inh 8.9µM*.
`COC(=O)C1=C(c2c(C)noc2C)C[C@@H]2CC[C@H]1N2C(=O)N1CCC(O)CC1` gave rTrxR1 inhibitor -8%[57.1 µM], VDR inhibitor -12%, GCN5L2 inh 4%, TrxR1 substrate -4%[57.1 µM] and GLS inhibitor 2%.
For CC(C)=CCCC(C)C1CC[C@@]2(C)C3=C(CC[C@@]12C)C1(C)CCC(O)C(C)(C)C1CC3 (some centres not stated) the results were VDR inhibitor 35µM*, GCN5L2 inh -10% and Sfp inh -2%.
For NP(=O)(OCCCCc1ccccc1)Oc1ccccc1Cl (configuration not stated) the results were rTrxR1 inhibitor 10%[57.1 µM], VDR inhibitor -2%, GCN5L2 inh 1%, TrxR1 substrate 6%[57.1 µM], GLS inhibitor 1% and Sfp inh 5%.
`COc1ccc(-n2c(-c3ccc(C)cc3)nc3ccccc3c2=O)cc1` gave rTrxR1 inhibitor 3%[57.1 µM], VDR inhibitor -14%, GCN5L2 inh -13%, TrxR1 substrate -5%, GLS inhibitor -18% and Sfp inh -19%.
Screening Cc1ccc(OCCOc2cccc(C=C3C(=O)NC(=O)NC3=O)c2)cc1 returned rTrxR1 inhibitor inconclusive, VDR inhibitor 40µM*, GCN5L2 inh 32%, TrxR1 substrate -5%[57.1 µM], GLS inhibitor -5% and Sfp inh 63µM*.
Screening NC(=O)CI returned rTrxR1 inhibitor 1%[57.1 µM], VDR inhibitor 79µM*, GCN5L2 inh 10µM* and TrxR1 substrate 3%[57.1 µM].
Screening COc1ccc(N2C(=O)NC(=O)/C(=C/c3ccc(N4CCOCC4)cc3)C2=O)cc1 returned GCN5L2 inh -4% and Sfp inh 50µM*.
For CCOC(=O)c1c(/N=C/C2C(=O)NC(=O)NC2=O)sc2c1CCC2 the results were rTrxR1 inhibitor -11%, VDR inhibitor -10%, GCN5L2 inh 1%, TrxR1 substrate 3%, GLS inhibitor 2% and Sfp inh 35µM*.
Screening CC(=O)OC1CC[C@@]2(C)C3CC[C@]4(C)C(=O)CCC4C3CC[C@H]2C1 (some centres not stated) returned VDR inhibitor -9%, GCN5L2 inh -23% and Sfp inh -30%.

Screening data: PubChem, National Center for Advancing Translational Sciences (NCATS)
